Data taken from PubChem BioAssay (NCI).
The panel holds about 83,000 compounds, 20% with a hit somewhere; the sample as a whole holds those more often.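 Treatment: one concentration, 48 hours, 96-well format. Scoring: percent growth, with anything below 10 considered active.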 A number with no mark means an inactive call. Activity calls are given as the source filed them.

Legend:
Assay in all cases: NCI-60 one-dose screen, 48 h (100 = growth as untreated, 0 = no growth, -100 = all killed)
Details in all cases: 10 µM unless noted
NCI-H23 lung = tested on: NCI-H23 lung
NCI-H226 lung = tested on: NCI-H226 lung
NCI-H322M lung = tested on: NCI-H322M lung
HOP-62 NSCLC = tested on: HOP-62 NSCLC
NCI-H460 lung = tested on: NCI-H460 lung
HOP-92 NSCLC = tested on: HOP-92 NSCLC
NCI-H522 lung = tested on: NCI-H522 lung
A549/ATCC NSCLC = tested on: A549/ATCC NSCLC
786-0 renal = tested on: 786-0 renal
COLO 205 colon = tested on: COLO 205 colon

| Compound | growth (NCI-H23 lung) | growth (NCI-H226 lung) | growth (NCI-H322M lung) | growth (HOP-62 NSCLC) | growth (NCI-H460 lung) | growth (HOP-92 NSCLC) | growth (NCI-H522 lung) | growth (A549/ATCC NSCLC) | growth (786-0 renal) | growth (COLO 205 colon) |
| --- | --- | --- | --- | --- | --- | --- | --- | --- | --- | --- |
| O=c1[nH]c2ccccc2n1C1CCN(CCOc2ccccc2)CC1 | 93% | 78.9% | 98.8% | 96.7% | 94% | 37.1% | 76.3% | -22.6% (active) | 100% | 94.3% |
| C=CCn1c(C)nc2cc(Nc3nc(Cl)nc4ccccc34)ccc21 | 97.9% | 90.1% | 109% | 108% | 99.2% | 91.9% | 97.4% | 81.4% | 87.8% | 126% |
| O=C(/C=C/c1c(Cl)nc2sccn12)c1nccs1 | 94.2% | 83.4% | 104% | 88.2% | 92.7% | 63.8% | 72.4% | 88% | 102% | 104% |
| Cc1ccc(C2SCC(=O)N2Cc2ccccc2)cc1 (stereo not given) | 100% | 96% | 95.6% | 104% | 115% | 81.7% | 83.6% | 102% | 89.2% | 109% |
| O=C(COc1ccc(/C=C2\Oc3ccccc3C2=O)cc1)Nc1nc2c(s1)CCCC2 | 45.1% | 84.3% | 115% | 44.2% | 99.5% | -90.1% (active) | -74.9% (active) | 73.2% | 20% | 102% |
| O=C(Nc1ccc(Nc2ccncc2)cc1)c1ccc(C(=O)Nc2ccc(Nc3ccncc3)cc2)cc1 | 59.2% | 68.8% | 71.9% | 82.1% | 88.2% | 28.9% | 47.4% | 69.5% | 84.5% | 27.7% |
| N#Cc1c(-c2ccccc2)cc(-c2ccc(Nc3nc(Nc4ccc(F)cc4)nc(Nc4ccc(F)cc4)n3)cc2)nc1N | 72.9% | 101% | 96.2% | 80.5% | 104% | 46.8% | 89% | 86.2% | 83.9% | 81.9% |
| O=C(c1ccccc1)c1c(/C=C/c2ccc(Cl)cc2)nc2ccccc2c1/C=C/c1cccs1 | 102% | 92.4% | 89.4% | 106% | 107% | 87.3% | 88.6% | 92.9% | 94.9% | 103% |
| Cc1cc(NCc2cc(Nc3ccnc4cc(Cl)ccc34)ccc2F)nc(N2CCCC2)n1 | 32.9% | 65.8% | 30.6% | -13.3% (active) | -51.7% (active) | 41.3% | -40.3% (active) | 8.66% (active) | -83.9% (active) | -78.4% (active) |
| Cc1ccc(Cc2cnc(NC(=O)c3ccc4noc(-c5ccccc5)c4c3)s2)cc1 | 94.4% | 88.3% | 88.5% | 64.8% | 84.3% | 103% | 72.7% | 71.7% | 96.2% | 107% |
| NS(=O)(=O)c1cnccc1Sc1ccncc1S(N)(=O)=O | 96.5% | 95.2% | 124% | 91.7% | 108% | 92.1% | 115% | 109% | 100% | 98.8% |
| CCN1C(=O)N(CC)C2C1NN=c1s/c(=C\c3cccs3)c(=O)n12 (stereo not given) | 36.4% | 79% | 42.7% | 46.4% | 8.1% (active) | 64.1% | -9.67% (active) | 25.3% | 28.5% | -6.95% (active) |
| Cc1c(C)c2c(c(C)c1OCC(=O)O)CC[C@@](C)(CCC[C@@H](C)CCC[C@@H](C)CCCC(C)C)O2 | -30.8% [50 µM] (active) | 2.79% [50 µM] (active) | 43.3% [50 µM] | 2.69% [50 µM] (active) | 3.28% [50 µM] (active) | -56.6% [50 µM] (active) | -4.29% [50 µM] (active) | -3.06% [50 µM] (active) | -46.4% [50 µM] (active) | -10.6% [50 µM] (active) |
